DT40 TDP1 no CPT: qHTS for Inhibitors of human tyrosyl-DNA phosphodiesterase 1 (TDP1): qHTS in cells in absence of CPT | Potency, µM (top dose mostly 46.2 µM), without a hit: at the top dose activity change, negative = growth inhibition, most hits filed as inhibitors | DT40 Tdp1-/- hTDP1 cells, no CPT, ATP luminescence, 48 h | 420,000 compounds, 15% hits; also: potency is read from the fitted curve at half-maximal effect; nearly all actives have a fitted effect of over 55% in size
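Chicken DT40 Tdp1-/- cells stably complemented with human TDP1 were seeded at 400 cells/well with DMSO in place of 20 nM camptothecin. After compound pinning, cells grew at least 48 hr at 37 °C; viability read by CellTiter-Glo luminescence.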
DT40 TDP1 CPT: qHTS for Inhibitors of human tyrosyl-DNA phosphodiesterase 1 (TDP1): qHTS in cells in presence of CPT. 420,000 compounds, 12% hits. chicken DT40 Tdp1-/-;hTDP1 cells + 20 nM CPT, ATP luminescence, 48 h. Potency, µM (highest dose often 46.2 µM), inactives show at the highest dose activity change, negative = growth inhibition, most hits filed as inhibitors. AID 686979, 2013; also: potency is read from the fitted curve at half-maximal effect; nearly all actives have a fitted effect of over 55% in size
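Chicken DT40 Tdp1-/- cells complemented with human TDP1, 400 cells/well, exposed to compounds plus 20 nM camptothecin for at least 48 h at 37 C; viability read as ATP content by CellTiter-Glo luminescence.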
IL1B secr inh: qHTS for Inhibitors of Inflammasome Signaling: IL-1-beta AlphaLISA Primary Screen | activity change, % at 57.5 µM | AID 743279, 2014 | 360,000 compounds, 4.7% hits | THP-1 LPS/ATP IL-1B secretion, AlphaLISA, 16 h; hits give low values; in the data active = activity change below about -50%; inconclusive = mostly about -30% to -49%
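THP-1 cells pretreated 1 hr with compounds (up to 57.5 uM final), then stimulated with LPS (250 ng/mL final) plus ATP (1.25 mM final); secreted IL-1B measured by AlphaLISA after 16 hr, decreased signal indicating inhibition.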
ALOX12 inh: Primary qHTS assay for inhibitors of human arachidonate 12S-lipoxygenase (ALOX12): Round 2. Polyunsaturated fatty acid lipoxygenase ALOX12 (Homo sapiens), P18054. purified 12hLO, xylenol orange hydroperoxide absorbance. Potency, µM (titrated, usually from 108 µM), inactives show at the top dose activity change, negative = inhibition, most hits filed as inhibitors. 580,000 compounds, 1.1% hits; also: potency is read from the fitted curve at half-maximal effect
Target sequence (P18054 whole entry, looked up): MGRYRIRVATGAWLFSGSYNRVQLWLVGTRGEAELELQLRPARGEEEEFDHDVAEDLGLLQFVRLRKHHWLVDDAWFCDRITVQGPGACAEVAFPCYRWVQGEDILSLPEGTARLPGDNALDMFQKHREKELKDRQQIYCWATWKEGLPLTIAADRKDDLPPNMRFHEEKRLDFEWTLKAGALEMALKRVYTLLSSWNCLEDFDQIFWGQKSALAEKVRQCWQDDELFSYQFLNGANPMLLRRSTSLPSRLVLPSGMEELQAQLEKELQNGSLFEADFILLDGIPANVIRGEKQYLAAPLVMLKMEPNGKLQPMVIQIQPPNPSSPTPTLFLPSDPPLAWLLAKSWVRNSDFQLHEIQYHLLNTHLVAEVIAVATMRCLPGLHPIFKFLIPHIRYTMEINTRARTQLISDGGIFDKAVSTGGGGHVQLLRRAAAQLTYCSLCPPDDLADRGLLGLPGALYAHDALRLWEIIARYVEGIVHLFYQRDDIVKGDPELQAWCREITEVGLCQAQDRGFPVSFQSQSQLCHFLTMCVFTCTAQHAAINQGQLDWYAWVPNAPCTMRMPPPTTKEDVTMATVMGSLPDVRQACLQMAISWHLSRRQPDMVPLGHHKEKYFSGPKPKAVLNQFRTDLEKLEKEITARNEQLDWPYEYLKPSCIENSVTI
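Purified human 12hLO at 150 nM in 25 mM Hepes, 0.01% Triton X-100, pH 7.0, preincubated 15 min at room temperature with compound. Reaction started with 40 uM arachidonic acid, 30 min at room temperature. Hydroperoxide measured by Fe-xylenol orange, 573/405 nm absorbance ratio.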
HT1080-NT tox: qHTS for induction of synthetic lethality in tumor cells producing 2HG: qHTS for the HT-1080-NT fibrosarcoma cell line. HT-1080-NT fibrosarcoma viability, CellTiter-Glo ATP luminescence, 48 h. 360,000 compounds, 1.6% hits. AID 686970, 2013. Potency, µM (doses to about 46.1 µM), for inactives: at the highest dose activity, negative = less viability, actives largely listed as cytotoxic;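 also: NT is the 2HG producing partner of a matched IDH1 knockdown line; potency is read from the fitted curve at half-maximal effect; 0% = DMSO-treated cells and -100% = media-only wells without cells; nearly all actives have a fitted effect of over 55% in size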
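A 48-hour cytotoxicity screen used HT-1080-NT cells plated 2 hours before compound delivery. ATP-based CellTiter-Glo luminescence measured viability, normalized to DMSO and no-cell controls.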
HT1080 IDH1KD tx: qHTS for induction of synthetic lethality in tumor cells producing 2HG: qHTS for the HT-1080-IDH1KD cell line | HT-1080 IDH1 knockdown viability, ATP luminescence, 48 h | Potency, µM (highest dose often 46.1 µM), inactives show at the highest dose activity, negative = toxicity, most hits filed as cytotoxic | 360,000 compounds, 2% hits;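 also: potency is read from the fitted curve at half-maximal effect; 0% = DMSO wells and -100% = cell-free medium wells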
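% activity derives from luminescence (CellTiter-Glo), normalised to DMSO and no-cell wells. HT-1080-IDH1KD cells, 750/well, had 48 h compound exposure at 37 °C.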
* hit, by the source's call; u = inconclusive; x = no result shown; [ ] = dose if it differs, or a comment. Shown is part of a subset that was picked to be rich in hits. Unless noted, calls follow the shape of the dose curve; as a rule, active = well fitted curve in the direction sought with a large enough effect; inconclusive = small, poorly fitted or top-dose-only effect, or another doubt; inactive = no such curve, though single readings can be large; an effect the other way counts as inactive or inconclusive. Unless noted, % is scaled to controls: 0 for no effect and ±100 for the full control effect.

SMILES | DT40 TDP1 no CPT | DT40 TDP1 CPT | IL1B secr inh | ALOX12 inh | HT1080-NT tox | HT1080 IDH1KD tx
Cc1ccc(CN2C[C@@H]3C(=O)N(C)C(=O)[C@@H]3C2)o1 | x | x | x | -5.6% | x | x
CN1CCCC(C(=O)c2ccc(-c3ccccc3)cc2)C1 (configuration not stated) | 18.4µM* | u | -12.5 | -0.2% | -27.2% | -21.6%
COc1cccc(NP(=O)(Oc2ccccc2Cl)Oc2ccccc2Cl)c1 | 18.4µM* | u | -87.3* | 3.0% | 20.6µM* | u
COC(=O)[C@@H]1N=C(c2ccc(OC)cc2)O[C@]12C(=O)N(C)c1cccc(Cl)c12 | -19.4% | 9.1% | 0.0 | -2.4% | 17.9% | 0.9%
Cc1ccccc1-n1c(O)c(/C=C2/C(c3ccccc3)=Nc3ccccc32)c(=O)[nH]c1=O | 4.61µM* | 4.61µM* | u | -22.6% | u | u
NC(Cc1ccc(O)cc1)C(=O)NN=Cc1ccc(N(CCCl)CCCl)cc1 (configuration not stated) | 13µM* | 8.2µM* | -1.7 | 6.4% | u | -8.8%
COc1cccc(CC(=O)N2CCN(CCC(=O)NC(N)=O)CC2)c1 | x | x | x | 14.0% | x | x
COC(=O)C1=C(c2cccc(C#N)c2)C[C@@H]2CC[C@H]1N2C(=O)N1CCCC1 | 18.4µM* | u | 35.1 | -27.8% | 0.6% | 3.4%
CN1C(=O)CN=C(c2ccccc2Cl)c2cc(Br)ccc21 | -15.3% | -28.2% | 6.9 | 1.5% | 0.0% | -16.6%
O=C1CC(CO)CN1 (configuration not stated) | x | x | x | -7.2% | x | x
c1ccc(-c2[nH]c(-c3ccccc3)[n+](CC3CO3)c2-c2ccccc2)cc1 (configuration not stated) | 10.3µM* | 5.8µM* | -56.3* | -3.9% | -24.8% | -22.8%
CC1Cc2cc(S(=O)(=O)N(Cc3ccccc3)C(C)C)ccc2N1C(=O)C1CCC1 (configuration not stated) | 20.6µM* | u | x | 12.1% | x | x
COC1=CC(=O)[C@]2(C=C1OC)OC[C@@H]1Oc3c(ccc4c3C=CC(C)(C)O4)C(=O)[C@@H]12 | 0.206µM* | 0.291µM* | -4.3 | -12.1% | -19.1% | -10.2%
Cc1cc(Br)cn2c(CC(=O)N3CCCCC3)c(-c3ccc(F)cc3)nc12 | 16.4µM* | u | 29.0 | 0.0% | 3.2% | 3.8%
COc1ccc2c(c1)NP(=S)(Oc1ccccc1)N2 (configuration not stated) | 14.6µM* | u | 5.5 | -13.6% | 8.1% | 3.7%
CSc1ccc(CN2CCN(C(=O)COc3ccc(C)cc3)CC2)cc1 | 18.4µM* | u | -22.0 | u | -0.1% | -14.1%
O=C(CCn1cccn1)N1C[C@H](c2cccc(F)c2F)[C@@H]2[C@H]1C1CCN2CC1 | x | x | x | -31.4% | x | x
CC(=O)c1ccc(NC(=O)NC[C@H]2C[C@@H]3CCN2C[C@@H]3CN2CCC(C)CC2)cc1 | x | x | x | 13.4%[176 µM] | x | x
CCCCNS(=O)(=O)c1ccc(OCC(=O)N2CCN(Cc3ccc4c(c3)OCO4)CC2)cc1 | u | 10.3µM* | -28.6 | -24.6% | -8.4% | -1.1%
CC(C)c1ccc(-n2c(O)c(/C=N/NC(=O)c3ccccc3O)c(=O)[nH]c2=S)cc1 | 6.8% | 0.5% | 13.4 | 39.8µM* | -1.6% | -7.8%
COCCCn1c(N)c(C(=O)NCc2ccco2)c2nc3ccccc3nc21 | u | u | -19.4 | u | -0.9% | -8.8%
C#C[C@H]1CN2CC[C@H]1C[C@@H]2CNC(=O)c1ccc(C(F)(F)F)cc1 | x | x | x | 10.4%[176 µM] | x | x
CC[C@H]1CN2CC[C@H]1C[C@@H]2CNS(=O)(=O)c1ccc(OC)cc1 | x | x | x | 28.4%[176 µM] | x | x
O=C1N[C@H](Cc2ccccc2)C(=O)N2[C@@H]3[C@H](C[C@@H]12)c1ccccc1N3OOSc1ccccc1 | 18.4µM* | 16.4µM* | 0.0 | 2.4% | -1.3% | -15.3%
CC(C)[C@@]1(NC(=O)[C@H]2CC3c4cccc5[nH]cc(c45)C[C@H]3N(C)C2)O[C@@]2(O)C3CCCN3C(=O)[C@@H](Cc3ccccc3)N2C1=O (some centres not stated) | 14.6µM* | 14.6µM* | x | u | x | x
SMILES | DT40 TDP1 no CPT | DT40 TDP1 CPT | IL1B secr inh | ALOX12 inh | HT1080-NT tox | HT1080 IDH1KD tx
Cn1nc(-c2ccc(F)cc2)cc1[C@H]1CN2CC[C@H]1C[C@@H]2CNC(=O)Nc1ccccc1 | x | x | x | 65.2%[176 µM] | x | x
CN1C2CCC1CC(OC(=O)c1ccc(Cl)cc1)C2 (configuration not stated) | u | u | -8.2 | 0.0% | -12.0% | -1.6%
COc1ccc(-n2c(/C=C3\C(=O)Nc4ccccc43)nc3ccccc3c2=O)cc1 | u | u | -22.2 | u | 12.3% | 0.5%
OC[C@H]1O[C@@H](n2cnc3cc(Cl)c(Cl)cc32)[C@H](O)[C@H]1O | u | 16.4µM* | x | 23.2% | x | x
COC(=O)[C@@H]1[C@@H](C(=O)OC)C2(c3ccccc3-c3ccccc32)N(c2ccc(Cl)cc2)N1C#N | 2.59µM* | 2.59µM* | -99.2* | -4.6% | 4.61µM* | 5.8µM*
O=C(Nc1ccc(Br)cc1C(=O)c1ccccc1)c1ccccc1 | u | u | x | 0.0% | x | x
CC[C@@H](CO)NC(=O)[C@H]1C=C2c3cccc4c3c(cn4C)C[C@H]2N(C)C1 | 13.3µM* | 8.41µM* | x | u | x | x
CCOc1ccc(C(=O)N2CCC3(CC2)NCc2ccccc2-n2ccnc23)cc1 | x | x | x | 20.2% | x | x
CC(C)c1ccc(CNC(=O)c2ccc(N3CCCC3)c(NC(=O)NCc3ccccc3)c2)cc1 | 23.1µM* | 14.6µM* | x | 0.1% | x | x
